This passage reports binding signal results from PMC7862700, “An all-to-all approach to the identification of sequence-specific readers for epigenetic DNA modifications on cytosine”.

Holding throughout (experiment): DAPPL (digital affinity profiling via proximity ligation, sequencing); 10 mM Tris-HCl pH 7.5, 50 mM NaCl, 1 mM DTT, 4% glycerol, room temperature, 30 min; GST-TFs on glutathione beads, 16-mer random dsDNA library, 0.1% formaldehyde crosslink after washing; high values mean tight binding
Common to all, as to conditions: protein: recombinant; tags: N-terminal GST; dsDNA, one strand shown

The target in one assay is T1, ELK4 (Homo sapiens, UniProt P28324-2 1-405).
T1 sequence: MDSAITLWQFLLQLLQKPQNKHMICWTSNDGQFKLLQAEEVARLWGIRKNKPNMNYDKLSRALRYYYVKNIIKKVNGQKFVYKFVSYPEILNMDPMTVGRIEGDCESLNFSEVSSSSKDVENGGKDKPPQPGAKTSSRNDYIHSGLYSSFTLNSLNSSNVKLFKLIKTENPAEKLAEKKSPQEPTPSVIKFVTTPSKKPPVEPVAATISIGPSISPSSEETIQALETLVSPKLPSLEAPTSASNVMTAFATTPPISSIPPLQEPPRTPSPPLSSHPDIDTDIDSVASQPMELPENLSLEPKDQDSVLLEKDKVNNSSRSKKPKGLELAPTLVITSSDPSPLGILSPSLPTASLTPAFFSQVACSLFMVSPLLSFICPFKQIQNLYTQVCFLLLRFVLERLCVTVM
The method in brief:
(§1)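 Binding signal is given per hexamer as its read frequency for a factor divided by its frequency in the tag-only sample. GST-fused human transcription factors were expressed in yeast, captured on glutathione beads, barcoded with DNA and pooled with that sample, then incubated with 200 nmole of a 16-mer random double-stranded DNA library in Tris/NaCl/DTT/glycerol buffer for 30 min at room temperature. The pools were then washed, crosslinked, proximity-ligated, amplified by PCR and sequenced on an Illumina NextSeq500.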

The next assay deals with T2, ELK1 (Homo sapiens, UniProt P19419 1-428).
T2 sequence: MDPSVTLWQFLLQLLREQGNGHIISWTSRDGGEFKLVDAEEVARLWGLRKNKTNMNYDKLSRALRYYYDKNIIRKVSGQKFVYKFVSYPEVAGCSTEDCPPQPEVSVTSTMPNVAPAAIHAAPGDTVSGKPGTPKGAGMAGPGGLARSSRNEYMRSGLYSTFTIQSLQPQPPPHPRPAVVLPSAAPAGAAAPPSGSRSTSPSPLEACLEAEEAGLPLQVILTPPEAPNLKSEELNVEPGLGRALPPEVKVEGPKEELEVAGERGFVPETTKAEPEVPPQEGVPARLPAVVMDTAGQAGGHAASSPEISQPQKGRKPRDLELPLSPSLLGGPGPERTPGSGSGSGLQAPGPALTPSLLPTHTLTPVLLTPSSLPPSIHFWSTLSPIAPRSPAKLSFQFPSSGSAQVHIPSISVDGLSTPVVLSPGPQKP
The method in brief:
as §1

The target in another assay is T3, ERG (Homo sapiens, UniProt P11308 1-479).
T3 sequence: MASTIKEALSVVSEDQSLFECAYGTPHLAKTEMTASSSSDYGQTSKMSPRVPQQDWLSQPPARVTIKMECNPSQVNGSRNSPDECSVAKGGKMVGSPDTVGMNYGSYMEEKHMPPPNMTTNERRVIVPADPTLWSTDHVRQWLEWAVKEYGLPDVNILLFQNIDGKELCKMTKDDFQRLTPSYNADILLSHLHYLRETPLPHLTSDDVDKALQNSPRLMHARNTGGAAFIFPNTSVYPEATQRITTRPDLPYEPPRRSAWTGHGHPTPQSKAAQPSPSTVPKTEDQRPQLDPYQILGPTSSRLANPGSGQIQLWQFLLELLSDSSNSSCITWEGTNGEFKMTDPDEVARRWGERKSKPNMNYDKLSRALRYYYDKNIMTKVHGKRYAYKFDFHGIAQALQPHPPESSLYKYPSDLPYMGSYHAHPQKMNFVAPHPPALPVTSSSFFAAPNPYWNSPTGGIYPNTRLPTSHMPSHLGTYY
The method in brief: as §1

For another assay, the target named is T4, ELF3 (Homo sapiens, UniProt P78545 1-371).
T4 sequence: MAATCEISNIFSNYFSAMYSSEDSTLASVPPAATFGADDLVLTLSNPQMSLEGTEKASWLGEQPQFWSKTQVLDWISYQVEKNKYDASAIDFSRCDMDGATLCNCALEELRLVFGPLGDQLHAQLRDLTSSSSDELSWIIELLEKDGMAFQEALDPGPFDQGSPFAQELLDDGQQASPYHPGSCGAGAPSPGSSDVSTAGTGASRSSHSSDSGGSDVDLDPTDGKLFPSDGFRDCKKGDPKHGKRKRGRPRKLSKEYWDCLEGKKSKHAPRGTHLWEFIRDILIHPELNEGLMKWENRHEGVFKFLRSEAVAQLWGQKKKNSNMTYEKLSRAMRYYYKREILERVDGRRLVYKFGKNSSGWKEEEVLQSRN
The method in brief: as §1

In a further assay the target is CRX (Homo sapiens, UniProt O43186 1-299). The method in brief:
as §1

The next assay deals with ETV1 (Homo sapiens, UniProt P50549 1-477). The method in brief:
as §1

In a further assay the target is T5, ERF (Homo sapiens, UniProt P50548 1-548).
T5 sequence: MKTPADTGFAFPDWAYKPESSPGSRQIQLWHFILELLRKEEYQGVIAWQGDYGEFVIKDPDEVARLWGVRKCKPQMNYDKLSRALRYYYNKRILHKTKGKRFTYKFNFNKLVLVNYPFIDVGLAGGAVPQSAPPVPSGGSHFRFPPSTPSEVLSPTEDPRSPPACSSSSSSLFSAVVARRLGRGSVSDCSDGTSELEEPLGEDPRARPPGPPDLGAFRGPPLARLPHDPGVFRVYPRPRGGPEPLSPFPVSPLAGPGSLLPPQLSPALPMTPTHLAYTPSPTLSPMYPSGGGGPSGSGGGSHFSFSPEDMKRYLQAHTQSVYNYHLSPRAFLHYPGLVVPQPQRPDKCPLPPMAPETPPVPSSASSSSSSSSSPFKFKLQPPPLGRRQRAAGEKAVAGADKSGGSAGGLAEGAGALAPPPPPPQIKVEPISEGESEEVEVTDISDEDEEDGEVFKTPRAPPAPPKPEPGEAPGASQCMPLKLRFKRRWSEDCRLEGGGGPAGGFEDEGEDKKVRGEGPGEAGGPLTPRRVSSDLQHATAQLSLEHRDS
The essentials: as §1

In the next assay the target is T6, SPDEF (Homo sapiens, UniProt O95238 1-335).
T6 sequence: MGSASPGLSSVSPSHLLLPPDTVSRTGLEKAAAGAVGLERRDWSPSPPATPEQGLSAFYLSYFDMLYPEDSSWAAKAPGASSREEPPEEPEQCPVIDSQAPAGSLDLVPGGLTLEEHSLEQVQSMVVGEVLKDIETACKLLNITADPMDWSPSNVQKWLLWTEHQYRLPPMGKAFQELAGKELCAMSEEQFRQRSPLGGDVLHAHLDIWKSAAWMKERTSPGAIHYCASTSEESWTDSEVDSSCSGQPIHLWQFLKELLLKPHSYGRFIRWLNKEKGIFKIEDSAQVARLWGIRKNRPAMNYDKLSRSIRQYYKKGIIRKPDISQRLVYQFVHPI
The method in brief: as §1

The target in another assay is T7, ETV3 (Homo sapiens, UniProt P41162-2 1-143).
T7 sequence: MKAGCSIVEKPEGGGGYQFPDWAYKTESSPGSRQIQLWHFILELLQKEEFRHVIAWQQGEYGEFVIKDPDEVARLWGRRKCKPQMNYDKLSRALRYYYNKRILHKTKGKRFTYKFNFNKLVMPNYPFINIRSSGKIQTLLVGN
The method in brief:
as §1

For another assay, the target named is T8, GABPA (Homo sapiens, UniProt Q06546 1-454).
T8 sequence: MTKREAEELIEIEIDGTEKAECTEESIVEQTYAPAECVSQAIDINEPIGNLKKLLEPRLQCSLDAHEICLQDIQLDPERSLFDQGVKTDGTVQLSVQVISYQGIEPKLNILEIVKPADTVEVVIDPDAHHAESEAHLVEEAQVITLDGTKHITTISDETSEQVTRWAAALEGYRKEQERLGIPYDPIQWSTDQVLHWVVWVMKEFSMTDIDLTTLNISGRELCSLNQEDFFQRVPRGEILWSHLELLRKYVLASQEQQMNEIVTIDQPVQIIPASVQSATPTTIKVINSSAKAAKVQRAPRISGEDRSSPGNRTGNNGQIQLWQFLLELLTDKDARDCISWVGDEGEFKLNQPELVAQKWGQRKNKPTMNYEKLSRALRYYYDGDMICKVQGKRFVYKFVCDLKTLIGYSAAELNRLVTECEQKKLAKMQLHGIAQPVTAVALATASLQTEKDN
The essentials:
as §1

Another assay concerns the target ELF1 (Homo sapiens, UniProt P32519 1-619). The method in brief: as §1
A further assay addresses T9, EHF (Homo sapiens, UniProt Q9NZC4 1-300).
T9 sequence: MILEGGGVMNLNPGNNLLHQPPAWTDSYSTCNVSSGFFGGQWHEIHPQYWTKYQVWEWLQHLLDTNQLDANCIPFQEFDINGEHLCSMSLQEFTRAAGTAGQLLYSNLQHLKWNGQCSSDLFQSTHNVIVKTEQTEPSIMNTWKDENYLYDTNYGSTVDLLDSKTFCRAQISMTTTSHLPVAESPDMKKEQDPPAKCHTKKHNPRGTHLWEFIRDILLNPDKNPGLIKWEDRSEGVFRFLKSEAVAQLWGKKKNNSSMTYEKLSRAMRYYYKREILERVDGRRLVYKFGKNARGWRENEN
The essentials:
as §1

The target in a further assay is T10, ETV3L (Homo sapiens, UniProt Q6ZN32 1-361).
T10 sequence: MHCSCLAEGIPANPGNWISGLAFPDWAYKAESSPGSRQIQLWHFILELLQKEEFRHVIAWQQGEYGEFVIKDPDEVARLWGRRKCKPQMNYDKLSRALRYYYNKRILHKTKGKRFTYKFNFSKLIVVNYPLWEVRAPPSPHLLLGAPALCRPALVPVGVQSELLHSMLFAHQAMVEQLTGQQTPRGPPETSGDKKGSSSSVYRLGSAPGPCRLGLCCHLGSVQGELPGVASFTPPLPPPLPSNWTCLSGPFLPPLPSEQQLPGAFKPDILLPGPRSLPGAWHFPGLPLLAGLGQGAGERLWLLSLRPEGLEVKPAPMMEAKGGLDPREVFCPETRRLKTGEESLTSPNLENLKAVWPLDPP
The method in brief:
as §1

The target in another assay is T11, ETS2 (Homo sapiens, UniProt P15036 1-469).
T11 sequence: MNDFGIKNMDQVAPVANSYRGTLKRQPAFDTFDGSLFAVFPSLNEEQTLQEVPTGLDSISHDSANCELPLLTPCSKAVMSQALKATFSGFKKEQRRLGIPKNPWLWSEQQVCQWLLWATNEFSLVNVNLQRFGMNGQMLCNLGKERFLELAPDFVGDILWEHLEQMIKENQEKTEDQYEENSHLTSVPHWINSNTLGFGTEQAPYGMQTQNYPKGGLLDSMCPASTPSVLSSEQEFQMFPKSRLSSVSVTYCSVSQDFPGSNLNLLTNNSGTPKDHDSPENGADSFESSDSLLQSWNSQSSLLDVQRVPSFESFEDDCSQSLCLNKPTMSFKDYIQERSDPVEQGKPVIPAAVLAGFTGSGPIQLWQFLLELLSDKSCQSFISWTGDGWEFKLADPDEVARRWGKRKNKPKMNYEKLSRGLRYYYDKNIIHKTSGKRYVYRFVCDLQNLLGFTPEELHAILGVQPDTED
The essentials:
as §1

Sequence of ETV1 (P50549 whole entry): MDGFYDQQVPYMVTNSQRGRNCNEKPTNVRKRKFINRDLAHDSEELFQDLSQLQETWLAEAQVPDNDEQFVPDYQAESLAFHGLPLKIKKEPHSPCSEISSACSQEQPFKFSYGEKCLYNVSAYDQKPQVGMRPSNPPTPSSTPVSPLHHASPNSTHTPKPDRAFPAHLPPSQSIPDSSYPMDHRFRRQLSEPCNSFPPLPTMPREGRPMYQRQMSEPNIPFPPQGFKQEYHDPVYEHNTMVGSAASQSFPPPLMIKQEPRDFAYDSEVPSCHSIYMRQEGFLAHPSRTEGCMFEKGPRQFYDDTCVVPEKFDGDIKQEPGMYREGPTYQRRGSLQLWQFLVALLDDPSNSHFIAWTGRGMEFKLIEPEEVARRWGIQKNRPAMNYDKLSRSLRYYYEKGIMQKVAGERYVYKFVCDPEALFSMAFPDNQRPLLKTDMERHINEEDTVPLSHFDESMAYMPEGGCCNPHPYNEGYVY
Sequence of ELF1 (P32519 whole entry): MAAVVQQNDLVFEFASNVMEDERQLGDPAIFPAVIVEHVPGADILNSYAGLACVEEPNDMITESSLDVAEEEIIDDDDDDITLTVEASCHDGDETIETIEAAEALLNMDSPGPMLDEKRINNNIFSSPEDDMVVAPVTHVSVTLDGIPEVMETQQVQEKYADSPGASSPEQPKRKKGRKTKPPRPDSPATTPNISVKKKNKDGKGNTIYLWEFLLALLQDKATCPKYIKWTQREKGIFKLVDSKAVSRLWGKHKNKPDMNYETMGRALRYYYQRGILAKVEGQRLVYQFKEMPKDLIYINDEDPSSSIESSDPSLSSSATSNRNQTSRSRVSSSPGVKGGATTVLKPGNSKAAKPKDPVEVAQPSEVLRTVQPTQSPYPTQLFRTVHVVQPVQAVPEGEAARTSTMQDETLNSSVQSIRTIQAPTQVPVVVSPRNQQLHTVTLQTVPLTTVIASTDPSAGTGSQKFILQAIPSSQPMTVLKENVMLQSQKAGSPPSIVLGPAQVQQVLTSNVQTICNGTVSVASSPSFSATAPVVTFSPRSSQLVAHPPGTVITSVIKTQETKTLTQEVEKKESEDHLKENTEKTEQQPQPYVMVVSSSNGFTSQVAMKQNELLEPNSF
Sequence of CRX (O43186 whole entry): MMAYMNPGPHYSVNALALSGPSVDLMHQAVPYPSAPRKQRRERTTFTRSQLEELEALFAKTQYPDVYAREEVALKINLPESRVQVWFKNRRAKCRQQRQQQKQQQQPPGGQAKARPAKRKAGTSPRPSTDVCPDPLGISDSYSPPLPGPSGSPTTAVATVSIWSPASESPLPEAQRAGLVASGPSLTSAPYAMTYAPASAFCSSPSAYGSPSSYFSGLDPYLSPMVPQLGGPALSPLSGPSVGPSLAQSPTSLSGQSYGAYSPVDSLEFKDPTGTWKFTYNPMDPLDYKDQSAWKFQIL

Consider GCAAGC, for which the binding signal with ELK4 is 1.07 fold enrichment (6-mer frequency, TF over GST control).
Regarding TTGAAG, the binding signal is 1.06 fold enrichment (6-mer frequency, TF over GST control) with ELK1; 1.02 fold enrichment (6-mer frequency, TF over GST control) in the assay with ERG; 1.09 fold enrichment (6-mer frequency, TF over GST control) with ELK4; 1.07 fold enrichment (6-mer frequency, TF over GST control) with ELF3; 1.03 fold enrichment (6-mer frequency, TF over GST control) with CRX; 1.01 fold enrichment (6-mer frequency, TF over GST control) with ETV1. The binding signal was 1.01 fold enrichment (6-mer frequency, TF over GST control) with ERF; 1.03 fold enrichment (6-mer frequency, TF over GST control) with SPDEF; 1.02 fold enrichment (6-mer frequency, TF over GST control) with ETV3.
With TCATTG, the binding signal is 1.01 fold enrichment (6-mer frequency, TF over GST control) in the assay with ELK1; 1 fold enrichment (6-mer frequency, TF over GST control) with GABPA; 1.03 fold enrichment (6-mer frequency, TF over GST control) with ELF1; 1.03 fold enrichment (6-mer frequency, TF over GST control) with EHF; 1.07 fold enrichment (6-mer frequency, TF over GST control) in the assay with ELK4; 1.04 fold enrichment (6-mer frequency, TF over GST control) with ERF. Moreover, the binding signal with ETV3L is 1.04 fold enrichment (6-mer frequency, TF over GST control); with ETS2 it was 1 fold enrichment (6-mer frequency, TF over GST control).
